Source: PubChem (National Center for Advancing Translational Sciences (NCATS))
DT40 TDP1 no CPT – qHTS for Inhibitors of human tyrosyl-DNA phosphodiesterase 1 (TDP1): qHTS in cells in absence of CPT; DT40 Tdp1-/- hTDP1 cells, no CPT, ATP luminescence, 48 h; Potency, µM (top dose mostly 46.2 µM), usual class: inhibitors; actives 15% (n = 420,000); AID 686978, 2013; note: nearly all actives have a fitted effect of over 55% in size
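Compound effects on proliferation are scored in DT40 Tdp1-/-;hTDP1 cells in the absence of CPT. ATP levels (CellTiter-Glo luminescence) are recorded after a ≥48 hr, 37 °C incubation.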
Six1-Eya2 inh – blocks human Six1 binding to Eya2; Q15475+O00167; AlphaScreen GST-Six1/His-Eya2 binding, biochemical; active compounds read low; activity change, % (concentration not given with the values); actives 0.56% (n = 360,000); AID 651725; in the data active = activity change below about -65%; inconclusive = mostly about -30% to -63%
Target sequence (O00167 whole entry, looked up): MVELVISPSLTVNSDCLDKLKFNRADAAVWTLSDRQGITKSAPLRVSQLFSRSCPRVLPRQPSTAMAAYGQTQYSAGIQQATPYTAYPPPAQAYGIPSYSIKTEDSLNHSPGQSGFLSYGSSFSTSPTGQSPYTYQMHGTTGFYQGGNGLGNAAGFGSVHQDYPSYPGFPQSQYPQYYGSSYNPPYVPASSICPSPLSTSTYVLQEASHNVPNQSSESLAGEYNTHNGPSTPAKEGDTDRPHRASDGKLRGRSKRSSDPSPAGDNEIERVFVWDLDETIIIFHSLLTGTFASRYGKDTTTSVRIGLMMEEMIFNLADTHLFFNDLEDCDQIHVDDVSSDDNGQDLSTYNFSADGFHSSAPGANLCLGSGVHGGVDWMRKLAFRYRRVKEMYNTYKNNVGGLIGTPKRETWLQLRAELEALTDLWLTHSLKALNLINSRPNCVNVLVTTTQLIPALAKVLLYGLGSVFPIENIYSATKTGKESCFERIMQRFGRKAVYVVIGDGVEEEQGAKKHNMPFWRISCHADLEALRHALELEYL
Target sequence (Q15475 whole entry, looked up): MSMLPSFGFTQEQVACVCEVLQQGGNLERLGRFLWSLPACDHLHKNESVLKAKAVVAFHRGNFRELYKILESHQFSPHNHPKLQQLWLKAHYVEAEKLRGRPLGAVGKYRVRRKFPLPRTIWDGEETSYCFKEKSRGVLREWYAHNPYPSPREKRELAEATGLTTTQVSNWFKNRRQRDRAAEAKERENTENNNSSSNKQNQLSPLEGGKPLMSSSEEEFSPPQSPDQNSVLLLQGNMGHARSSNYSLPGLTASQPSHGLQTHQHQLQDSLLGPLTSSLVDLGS
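Homogeneous AlphaScreen proximity assay pairing GST-Six1 with His-tagged Eya2 (added as 5X mix: 250 nM and 500 nM) in 50 mM Tris pH 8.0, 300 mM NaCl, 1 mM TCEP. Glutathione donor and nickel acceptor beads; 1 h, 37 °C, dark.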
IL1B secr inh – inflammasome signaling inhibition, IL-1 beta readout; THP-1 LPS/ATP IL-1B secretion, AlphaLISA, 16 h; active compounds read low; activity change, % at 57.5 µM; actives 4.7% (n = 360,000); AID 743279; in the data active = activity change below about -50%; inconclusive = mostly about -30% to -49%
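Secreted IL-1B measured by AlphaLISA bead assay after 16 h compound exposure of THP-1 cells; compounds (final up to 57.5 uM) added 1 h before LPS (250 ng/mL) and ATP (1.25 mM) stimulation; lower signal means less secretion.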
TDP1 inh – blocks human tyrosyl-DNA phosphodiesterase 1. Q9NUW8. recombinant TDP1, AlphaScreen DNA substrate cleavage. Potency, µM (doses to about 130 µM), actives largely listed as inhibitors. actives 0.28% (n = 350,000). AID 485290; note: nearly all actives have a fitted effect of over 40% in size
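Recombinant human Tdp1 (E. coli-expressed, 1 nM final) preincubated with compounds 15 min at room temperature, then 5'-biotin/3'-phosphotyrosine-FITC DNA substrate (15 nM final) added for 5 min. AlphaScreen beads (10 ug/ml final) added 10 min; cleavage lowers signal.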
CtBP-E1A inh – inhibitors of CtBP/E1A interaction; activity change, % (concentration not given with the values); actives 0.49% (n = 340,000); AlphaScreen GST-E1A/His-CtBP binding, 1536-well; active compounds read low; AID 651724; in the data active = activity change below about -65%; inconclusive = mostly about -30% to -63%
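Homogeneous bead-based format: GST-tagged E1A captured on glutathione donor beads, His-tagged CtBP on nickel acceptor beads; compounds precede bead addition by 2 h at 37 °C.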
TDP1 cell CPT – growth inhibition of DT40 Tdp1-/-;hTDP1 cells with camptothecin (screen for TDP1 inhibitors); chicken DT40 Tdp1-/-;hTDP1 cells + 20 nM CPT, ATP luminescence, 48 h; Potency, µM (highest dose often 46.2 µM), usual class: inhibitors; actives 12% (n = 420,000); note: nearly all actives have a fitted effect of over 55% in size
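Cell growth measured by CellTiter-Glo luminescence after a minimum 48 h, 37 C compound exposure with 20 nM CPT in Tdp1-knockout DT40 cells stably expressing hTDP1, seeded 400/well; qHTS titration format.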
Each line names hits and unclear results; the compound was inactive in the other large screens; ! = not confirmed by another sample. In the library only some 18% were active in any assay of this set; here they are far more common. Unless noted, calls come from the whole dose curve; as a rule, active = well fitted curve in the direction sought with a large enough effect; inconclusive = small, poorly fitted or top-dose-only effect, or another doubt; inactive = no such curve, though single readings can be large; an effect the other way counts as inactive or inconclusive.

CCCOc1c(OC)cccc1C1CC(=O)Nc2cc3c(cc21)OCCO3 (configuration not stated)	DT40 TDP1 no CPT 13µM, TDP1 cell CPT inconclusive
COc1ccc(/C=N/NS(=O)(=O)c2ccccc2)cc1OS(=O)(=O)c1ccc(C)cc1	DT40 TDP1 no CPT 18µM, TDP1 cell CPT inconclusive
CCN(CC)S(=O)(=O)c1ccc(C(=O)NCCSc2c(-c3ccc(F)cc3)[nH]c3ccccc23)cc1	DT40 TDP1 no CPT 6.51µM, TDP1 cell CPT 8.2µM (no result: Six1-Eya2 inh, IL1B secr inh, CtBP-E1A inh)
Nc1c(C(=O)c2ccccc2)sc2c1c(=O)[nH]c(=O)n2-c1ccccc1	none
CSCCC(NC(=O)c1ccc(Cl)cc1Cl)C(=O)OC(C)C(=O)NCc1ccco1 (configuration not stated)	none
Cc1ccc(Sc2cc(C(=O)NCCCN(C)C)c3ccccc3n2)cc1	DT40 TDP1 no CPT inconclusive, IL1B secr inh -69 (no result: TDP1 inh)
O=C(CCS(=O)(=O)c1ccccc1)Nc1ncc([N+](=O)[O-])s1	DT40 TDP1 no CPT 10.3µM, IL1B secr inh -76.4, TDP1 cell CPT 8.2µM
O=C1/C(=C/c2ccc([N+](=O)[O-])cc2)C=C(c2ccccc2)N1c1ccccc1	DT40 TDP1 no CPT inconclusive, TDP1 cell CPT inconclusive
CCC(=O)Nc1ccc(-c2nn3c(C)nnc3s2)cc1C	none
O=C(Cn1c(NCCCO)nc2ccccc21)c1ccco1	none
COc1ccccc1NC(=O)CCN1CCCCC1	none (no result: Six1-Eya2 inh, IL1B secr inh, CtBP-E1A inh)
COc1ccc(Cn2c(=O)c3oc4ccccc4c3n(CC(=O)Nc3c(C)cccc3C)c2=O)cc1	DT40 TDP1 no CPT 5.8µM, TDP1 cell CPT 7.3µM (no result: Six1-Eya2 inh, IL1B secr inh, CtBP-E1A inh)
O=C(O)c1c2cc(Br)ccc2nc2[nH]c(=O)[nH]c(=O)c12	none (no result: TDP1 inh)
NC(c1csc(Nc2cc(NCc3ccco3)ncn2)n1)c1ccccc1Cl (configuration not stated)	DT40 TDP1 no CPT 14.6µM, Six1-Eya2 inh inconclusive, IL1B secr inh -79.0, CtBP-E1A inh -80.2, TDP1 cell CPT 20.6µM (no result: TDP1 inh)
O=c1[nH]cnc2c1ncn2C1OC(CO)C(O)C1O (configuration not stated)	DT40 TDP1 no CPT 0.82µM!, TDP1 cell CPT 0.581µM!
FC(F)(F)c1ccc(-c2cccc3c2C2CC3CCN2Cc2ccc3c(c2)OCO3)cc1 (configuration not stated)	DT40 TDP1 no CPT 16µM, TDP1 cell CPT inconclusive (no result: TDP1 inh)
COc1ccc(CN2C[C@H](O)COC[C@@H]3O[C@H](CC(=O)NCc4ccncn4)CC[C@H]32)cc1	none (no result: TDP1 inh)
CCc1cc(-c2[nH]ncc2-c2ccc(OC)cc2)c(O)cc1O	DT40 TDP1 no CPT 18.4µM, IL1B secr inh -83.0, TDP1 cell CPT inconclusive (no result: TDP1 inh)
CC1(C(=O)NS(=O)(=O)C2CC2)CCCN(C(=O)c2ccc(F)cc2Cl)C1 (configuration not stated)	DT40 TDP1 no CPT 1.5µM, TDP1 cell CPT inconclusive (no result: TDP1 inh)
CS(=O)(=O)N1CCN(C(=O)c2cc(-c3ccncc3)nc3ccc(Cl)cc23)CC1	DT40 TDP1 no CPT inconclusive
O=C(Nc1ccc(C(=O)N2CCCCC2)cc1)c1nsc2ccccc12	DT40 TDP1 no CPT 20.6µM, TDP1 cell CPT 20.6µM (no result: Six1-Eya2 inh, IL1B secr inh, CtBP-E1A inh)
COc1cc(/C=C2\SC(N)=NC2=O)ccc1OCC(=O)Nc1ccccc1C	DT40 TDP1 no CPT 9.2µM, TDP1 cell CPT inconclusive (no result: CtBP-E1A inh)
O=C(c1c(F)cccc1F)N(C1CCCCC1)C1CCCCC1	DT40 TDP1 no CPT 18.4µM, TDP1 cell CPT inconclusive (no result: TDP1 inh, CtBP-E1A inh)
CCOc1ccc(-n2c(C)cc(/C=N/Nc3nc(C)cc(=O)[nH]3)c2C)cc1	DT40 TDP1 no CPT 12µM, TDP1 cell CPT 16µM
Cc1ccccc1CNC(=O)c1ccc(CSCc2ccccc2)cc1	DT40 TDP1 no CPT 20.6µM, TDP1 cell CPT inconclusive
O=C(COC(=O)/C=C/c1ccc2ccccc2n1)NNC(=O)c1ccccc1	DT40 TDP1 no CPT 26µM, IL1B secr inh inconclusive, TDP1 cell CPT inconclusive (no result: TDP1 inh)
COC(=O)c1ccc(NC(=O)CCn2cnnn2)c(C)c1	none (no result: DT40 TDP1 no CPT, Six1-Eya2 inh, IL1B secr inh, CtBP-E1A inh, TDP1 cell CPT)
C=CCn1c(COc2ccc(F)cc2)nnc1SCC(=O)NC1CCCC1	none (no result: TDP1 inh)
Cc1ccc(NC(=O)c2nc[nH]c2C(=O)N[C@@H](C)C(=O)OC(C)(C)C)cc1	DT40 TDP1 no CPT inconclusive, TDP1 cell CPT inconclusive
CC1=CC(C)(C)N2C(=O)C3(SCC(=O)N3c3ccc(O)cc3)c3cc(C)cc1c32 (configuration not stated)	none
COC(=O)c1cc(=O)n(-c2ccc(F)cc2)c(=Nc2ccc(F)cc2)s1	DT40 TDP1 no CPT 6.5µM, IL1B secr inh -105, TDP1 cell CPT 6.5µM
COc1ccc(N(CC(=O)NCCSc2ccccc2)S(C)(=O)=O)cc1	none
COc1ccccc1CNC(=O)CCCn1c(=O)c2ccccc2n(Cc2ccc(F)cc2)c1=O	DT40 TDP1 no CPT inconclusive, TDP1 cell CPT 16µM (no result: Six1-Eya2 inh, IL1B secr inh, CtBP-E1A inh)
COc1cc(/C=N/NC(=O)COc2cccc(F)c2)ccc1OS(=O)(=O)c1ccc(C)cc1	DT40 TDP1 no CPT 26µM, TDP1 cell CPT 18µM
CN(C)S(=O)(=O)c1ccc(C(=O)NCCSc2c(-c3ccc(Br)cc3)[nH]c3ccccc23)cc1	DT40 TDP1 no CPT 2.31µM, TDP1 cell CPT 4.11µM (no result: Six1-Eya2 inh, IL1B secr inh, CtBP-E1A inh)
C/C(=N\NC(=S)NC(C)C)c1ccccc1	DT40 TDP1 no CPT inconclusive, TDP1 cell CPT inconclusive (no result: TDP1 inh)
